# Hits are enriched below; roughly 5.5% of the tested compounds scored in any of these assays.
# RORgamma inh: qHTS for inhibitors of ROR gamma transcriptional activity. Nuclear receptor ROR-gamma (Mus musculus), P51450. Drosophila S2 Gal4-RORgamma UAS-luciferase reporter, 20 h. Potency, µM (titrated, usually from 53.6 µM), for inactives: top-dose activity change, negative = inhibition, actives largely listed as inhibitors. 5.4% of 310,000 active. AID 2551, 2010; further: on the % scale 0 is the no-effect control and ±100 the full control effect; nearly all actives have a fitted effect of over 60% in size
# Target sequence (P51450 whole entry, looked up, the tested form may be a part): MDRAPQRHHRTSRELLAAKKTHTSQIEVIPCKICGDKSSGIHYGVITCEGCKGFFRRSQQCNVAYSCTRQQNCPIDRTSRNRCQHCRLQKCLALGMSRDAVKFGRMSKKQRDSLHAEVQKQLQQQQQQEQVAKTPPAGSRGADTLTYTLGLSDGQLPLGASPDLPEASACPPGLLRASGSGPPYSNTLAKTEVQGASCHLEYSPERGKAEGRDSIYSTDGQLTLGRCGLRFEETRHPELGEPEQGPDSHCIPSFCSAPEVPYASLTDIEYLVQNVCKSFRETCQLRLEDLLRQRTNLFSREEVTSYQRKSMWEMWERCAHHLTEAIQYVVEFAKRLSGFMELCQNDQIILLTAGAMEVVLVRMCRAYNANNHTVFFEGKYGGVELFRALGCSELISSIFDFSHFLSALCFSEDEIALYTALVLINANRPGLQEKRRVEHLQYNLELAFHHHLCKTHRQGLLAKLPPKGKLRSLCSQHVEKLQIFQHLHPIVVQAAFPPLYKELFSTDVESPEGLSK
#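 Drosophila Schneider cells stably carrying a metallothionein-driven Gal4 DBD–ROR gamma fusion and a UAS-Photinus luciferase reporter were exposed to compound for 1 hr, then induced with copper sulfate (700 uM final) for 20 hr at ambient temperature before luminescence reading.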
# BCR signal inh: qHTS Assay to Find Inhibitors of Chronic Active B-Cell Receptor Signaling; ABC-DLBCL IkBa-CBG/CBR reporter, luminescence ratio, 4 h; Potency, µM (highest dose often 46.1 µM), inactives show at the top dose activity change, negative = inhibition, hits mostly inhibitors; 0.05% of 340,000 active; AID 493014, 2011; active means well fitted inhibition curve with a large enough effect in the signal ratio, with a control signal flat, not every such curve was filed as active; inconclusive means small, poorly fitted or top-dose-only effect, or effect the other way, or a change in a side signal; the % refers to the signal ratio;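 further: plate controls were basal doxycycline-induced cells for no effect and cells given 10 µM MG132 for full effect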
#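 Doxycycline induced both beetle luciferases in TMD8 lymphoma cells; IKK-driven degradation limits the IkappaBalpha-fused green signal, while red luminescence normalises for cell number and nonspecific effects. Compounds tested up to 46 uM, 4 hrs.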
# Mito fusion yeast: qHTS Assay for Small Molecule Inhibitors of Mitochondrial Division or Activators of Mitochondrial Fusion; S. cerevisiae fusion-defective mutant growth rescue, CellTiterGlo 48 h; Potency, µM (top dose mostly 46.1 µM), without a hit: at the highest dose growth rescue (activation), actives largely listed as activators; 0.23% of 320,000 active; AID 485298, 2010; further: % of control where 0% means no effect; nearly all actives have a fitted effect of over 45% in size
#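 S. cerevisiae fusion-defective temperature-sensitive mutants (e.g. fzo1-1, mgm1-5) grown 48 h at 37C in YPEG (ethanol/glycerol non-fermentable) medium with 23 nl compound per well; growth rescue read as CellTiterGlo luminescence.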
# uPA surface inh: qHTS for Inhibitors of Cell Surface uPA Generation; cell surface uPA generation assay, qHTS; Potency, µM (top dose mostly 38.3 µM), inactives show top-dose activity change, negative = inhibition, most hits filed as inhibitors; 0.31% of 330,000 active; AID 540303, 2011; active means well fitted inhibition curve with a large enough effect; inconclusive means small, poorly fitted or top-dose-only effect; inactive means no such curve, though single readings can be large or run the other way; tested in mouse RAW 264.7 cells; further: on the % scale 0 is the no-effect control and ±100 the full control effect; nearly all actives have a fitted effect of over 55% in size
# a7 integrin act: qHTS for Activators of Integrin-Mediated Alleviation for Muscular Dystrophy. AID 624291, 2012. alpha7betagal myoblasts, beta-gal FDG fluorescence, 48 h. Potency, µM (doses to about 38.3 µM), inactives show at the top dose activation, hits mostly activators. 0.064% of 350,000 active;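 further: 100% = response of the positive control SU9516; nearly all actives have a fitted effect of over 60% in size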
#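 Alpha7betagal+/- myoblasts (passage 13) were plated 16-24 hr, then exposed to compounds (1:260 dilution of DMSO stock) for 48 hours at 37C. After MPER lysis, β-galactosidase reporter activity was read as FDG fluorescence (ex 480/em 540) after 30 minutes.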
# Gal4-VP16 FLuc: VP16 counterscreen qHTS for inhibitors of ROR gamma transcriptional activity | Drosophila S2 Gal4-VP16 UAS-luciferase, luminescence, 20 h | AID 2546, 2010 | Potency, µM (doses to about 53.6 µM), inactives show at the top dose activity, negative = inhibition, hits mostly inhibitors | 3.5% of 310,000 active;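 further: Gal4-VP16 expression switched on by copper sulfate through the metallothionein promoter; on the % scale 0 is the no-effect control and ±100 the full control effect; nearly all actives have a fitted effect of over 50% in size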
# Starred values were filed as active, the others as inactive; ? = inconclusive; · = not tested or not shown; ! = a repeat was not active; [ ] = remark or other dose. Unless noted, the call rests on the fitted dose curve; in most records, active means well fitted curve in the direction sought with a large enough effect; inconclusive means small, poorly fitted or top-dose-only effect, or another doubt; inactive means no such curve, though single readings can be large; an effect the other way counts as inactive or inconclusive. Potency means the concentration at half of the fitted maximal effect.
SMILES,RORgamma inh,BCR signal inh,Mito fusion yeast,uPA surface inh,a7 integrin act,Gal4-VP16 FLuc
O=C(N/N=C/c1cccs1)C(=O)Nc1cccc(Cl)c1,3.2µM*,?,5%,9%,-22%,10µM*
Cc1ccsc1C(=O)N1CCN(C(=O)c2ccco2)CC1,·,?,0%,-5%,21%,·
O=C(c1ccccc1)c1ccccc1N1C(=O)C=CC1=O,5µM*,?,-3%,-5%,-38%,7.1µM*
CCOc1ccc2nc(NC(=O)c3ccc(C)o3)sc2c1,·,·,·,-23%,-20%,·
CC(C)(C)OC(=O)CNC(=O)c1[nH]cnc1C(=O)Nc1ccc(CNC(=O)OC(C)(C)C)cc1,11µM*,?,-2%,-2%,-38%,?
CCCCN(C(=O)c1cc(S(=O)(=O)N2CCCCCC2)ccc1OC)c1c(N)n(CCC)c(=O)[nH]c1=O,·,6%,4%,4%,11%,·
COc1cc(NC(=S)Nc2ccccn2)c(OC)cc1Cl,1.3µM*,1%,0%,-7%,3%,7.1µM*
C=CCN(CC=C)S(=O)(=O)c1ccc(NC(=S)NC(=O)c2ccc(-c3ccccc3)cc2)cc1,1.4µM*,0%,-4%,-3%,-2%,2.5µM*
CCN(CC)CCn1c2ccccc2c(=O)c2c(O)ccc(O)c21,·,·,·,4%,-16%,·
Cc1ccc(C(=O)OCC(=O)Nc2ccc(N3CCOCC3)cc2)cc1,·,-7%,5%,10%,11%,·
O=C(Nc1ccccc1N1CCCCC1)c1ccc([N+](=O)[O-])o1,·,7%,5.6µM*,-2%,-55%,·
O=C1c2ccccc2S(=O)(=O)c2cc(N3CCOCC3)ccc21,·,·,·,2.5µM*,-7%,·
CC(C)(C)c1ccc2c(c1)OC(C(=O)N/N=C\c1ccc(-c3cccc(C(=O)O)c3)o1)CO2 (stereo not given),27%,-2%,2%,5%,-4%,-3%
Cn1c(=O)c2c(nc(CN3CCc4ccccc4C3)n2Cc2cccc(Cl)c2)n(C)c1=O,?,-15%,-10%,7.9µM*,1%,-11%
CN(CC[C@@H](Oc1ccc(C(F)(F)F)cc1)c1ccccc1)CC(=O)O,-2%,·,-20%,·,·,0%
C[C@H](O)Cn1cnc2c1c(=O)n(C)c(=O)n2C,8%[2.98 µM],·,·,·,·,-13%[17 µM]
Fc1ccc(CSc2nnc(-c3cccnc3)o2)cc1,24%,7%,5%,-5%,7%,?
CCN(CC)S(=O)(=O)c1ccc(Cl)c(NC(=S)NC(=O)C2CCCC2)c1,·,?,?,?,-45%,·
CCN(Cc1ccccc1)C(=S)NC(=O)c1ccccc1Br,0.79µM*,-17%,2%,-3%,?,1.1µM*
O=C(c1ccc(N2CCN(C(=O)c3ccc(F)cc3F)CC2)cc1)c1cccc(F)c1,31%,6%,-6%,-24%,5%,?
CCn1c(-c2ccc(-c3ccccc3)cc2)c[nH]c1=S,1.8µM*,0%,2%,-6%,-23%,1.6µM*
CCOC(=O)C(Sc1cc(-c2ccccc2)nc2ncnn12)C(C)=O (stereo not given),0.63µM*,?,-6%,5%,-8%,2.8µM*
CCCOc1ccc(CCc2n[nH]c(=S)n2Cc2ccccc2)cc1,2µM*,17%,-12%,2%,-12%,1.3µM*
Nc1ccc2c(c1)C(=O)C(=O)c1ccccc1-2,1.8µM*,?,-14%,-10%,-69%,2.8µM*
Cc1ccc(-c2n[nH]c(=S)n2C)cc1Cl,0.56µM*,-7%,-5%,-9%,2%,3.5µM*
SMILES,RORgamma inh,BCR signal inh,Mito fusion yeast,uPA surface inh,a7 integrin act,Gal4-VP16 FLuc
CCOC(=O)N1CCN(C(=O)c2ccccc2N(Cc2ccccc2)S(=O)(=O)c2ccccc2)CC1,-25%,2%,18%,0%,-20%,20%
Clc1cc(Cl)cc(C2=N[C@@H](Cc3ccccc3)CO2)c1,-29%,·,·,·,·,3%
CC(C)C[C@H]1CNC(=S)N1CC1CCN(CCC23CC4CC(CC(C4)C2)C3)CC1,·,·,·,-14%,0%,·
CC/C(=C(\c1ccccc1)c1ccc(OCCN(C)C)cc1)c1ccccc1,10µM*!,?,-65%,12%,·,32µM*!
O=C(Nc1ccncc1)c1ccc(-c2ccccc2)cc1,7.9µM*,?,-6%,?,-23%,?
CC(C)c1ccc(NC2CCCN(C(=O)CCn3cnnn3)C2)cc1 (stereo not given),14%,-1%,-1%,4%,2%,3%
O=C(NC(=S)N(CCO)Cc1ccccc1)c1cc(Br)ccc1Cl,0.79µM*,?,1%,-16%,22%,1.8µM*
CCn1c(C)c(C(C)=O)c(N2CCCC2)nc1=S,7.9µM*,-2%,7%,0%,8%,1%
C/C(=N/NC(=O)C1CCCC1)c1ccc(NC(=O)C(F)(F)F)cc1,9%,-1%,0%,·,·,11%
C#CCOn1c(-n2nc(C)cc2C)nc2ccccc2c1=O,11µM*,1%,20%,-1%,-30%,?
CCn1c(CNC(=O)C(C)(C)C)nc2ccccc21,21%,17%,0%,-8%,19%,-2%
C=CCC(CC(O)COCCC)C(=O)NNC(=S)Nc1ccccc1 (stereo not given),0.28µM*,?,-5%,-3%,7%,0.79µM*
CCOc1cc2[nH]c(=S)n(C3CC3)c(=O)c2cc1OCC,4.5µM*,?,5%,-9%,4%,16µM*
CCN(CC)c1ccc(/C=N/NC(=O)c2ccccn2)cc1,?,?,-4%,-17%,14%,-8%
COC(=O)c1ccc(NC(=O)c2nc(S(=O)(=O)Cc3cccc(C)c3)ncc2Cl)cc1,6.3µM*,?,-51%,-3%,-74%,4.5µM*
CC(C)(C)c1ccc(CSc2nnc(-c3ccccn3)n2Cc2ccco2)cc1,?,?,18%,1%,-23%,7.1µM*
O=C(CNC(=O)c1cccc(F)c1)N/N=C/c1cc(Br)ccc1OC(=O)/C=C/c1ccco1,3.5µM*,0%,?,?,-40%,7.9µM*
Cc1[nH]nc(-c2ccc(OCc3cnn(-c4ccccc4)c3)cc2O)c1Oc1ccc(F)cc1,7.1µM*,14%,1%,2%,-42%,10µM*
CCOc1ccc(CC(=O)NCc2ccc3c(c2)CCN3C(=O)c2ccc(F)cc2)cc1OCC,·,1%,·,·,·,·
CC(C)CCC(CCNCc1ccccn1)c1ccc(Cl)cc1 (stereo not given),11µM*,?,-48%,-9%,-6%,-13%
Cc1cccc(C)c1-n1c(C)cc(/C=N\Nc2ccc([N+](=O)[O-])cn2)c1C,-25%,?,24%,3%,-18%,-3%
